The whole screen tested about 39,000 compounds, of which about 3,300 (8.5%) were called active. The list comes from a sample in which actives are over-represented; it also holds similar structures and randomly drawn compounds.

The source of these data is the antibiotic and cytotoxicity screens of Wong et al. (2023).

The subject of this assay is HepG2. The experiment in a line: cytotoxicity call (relative viability < 0.9). The conditions noted are these: 10 µM.
Consider `NS(=O)(=O)c1ccc(NC(=O)C2CC2)cc1`, for which the cytotoxicity call was “active”.

Take `Cc1cc(-c2cc[nH]n2)c(C)s1`: the cytotoxicity call was “inactive”.

As for `C[C@H](CO)N1C[C@H](C)[C@H](CN(C)Cc2ccc(-c3ccccc3)cc2)Oc2c(NC(=O)Nc3ccc(F)cc3)cccc2C1=O`, the cytotoxicity call was “inactive”.

In the case of `COc1ccc(NC(=O)Nc2ccc3c(c2)CC(=O)N([C@@H](C)CO)C[C@@H](C)[C@H](CN(C)C(=O)Nc2cccc4ccccc24)O3)cc1`, the cytotoxicity call is “inactive”.

For `C[C@@H]1CN([C@H](C)CO)C(=O)Cc2cc(NC(=O)Nc3cccc4ccccc34)ccc2O[C@H]1CN(C)Cc1ccc(C(=O)Nc2ccccc2N)cc1`, the cytotoxicity call was “inactive”.

With `Cc1ccc(S(=O)(=O)Nc2ccc3c(c2)CC(=O)N([C@H](C)CO)C[C@@H](C)[C@H](CN(C)Cc2ccc(Cl)c(Cl)c2)O3)cc1`, the cytotoxicity call was “inactive”.

As for `c1ccc2c(-c3cn[nH]c3)ccnc2c1`, the cytotoxicity call is “inactive”.

On to `COc1ccc(CNC(=O)C[C@@H]2CC[C@@H]3[C@@H](COc4ccc(NC(=O)C5CC5)cc4C(=O)N3C)O2)cc1`, for which the cytotoxicity call is “inactive”.

As to `COc1ccc([C@@H]2CC=CC[C@H](C)Oc3ccccc3C(=O)N(C)[C@@H](Cc3ccccc3)C(=O)N2)c(OC)c1`, the cytotoxicity call was “inactive”.

For the compound `C[C@H](CO)N1C[C@H](C)[C@@H](CN(C)C(=O)CCC(F)(F)F)OCCCC[C@H](C)Oc2ccc(NC(=O)C3CCCCC3)cc2C1=O`, the cytotoxicity call was “inactive”.

Take `NC(=O)[C@@H]1[C@H]2C(=O)O[C@H](c3ccccc3)[C@H](c3ccccc3)N2[C@H](c2ccc(OCCO)cc2)[C@@]12C(=O)Nc1ccc(C#CC3=CCCCC3)cc12`: the cytotoxicity call was “inactive”.

In the case of `C[C@@H]1CN([C@@H](C)CO)C(=O)c2cccc(NC(=O)c3cnccn3)c2O[C@H]1CN(C)C(=O)NC1CCCCC1`, the cytotoxicity call was “inactive”.

In the case of `CC(C)NC(=O)NCC[C@@H]1CC[C@@H](NC(=O)CN(C)C)[C@@H](CO)O1`, the cytotoxicity call was “inactive”.

Take `C[C@@H]1CCCCO[C@H](CN(C)S(=O)(=O)c2cccs2)[C@@H](C)CN([C@@H](C)CO)C(=O)c2cc(NC(=O)Nc3ccc(F)cc3)ccc2O1`: the cytotoxicity call is “inactive”.

Turning to `Cn1cc(-c2[nH]c3cc(NC(=O)[C@H](N)C4CCCCC4)cc4c3c2C=NNC4=O)cn1`, the cytotoxicity call was “active”.

Turning to `COc1ccc(S(=O)(=O)N(C)C[C@@H]2Oc3ncc(C#Cc4ccc(OC)c(OC)c4)cc3C(=O)N([C@H](C)CO)C[C@@H]2C)cc1`, the cytotoxicity call is “active”.

For the compound `CC(=O)OC[C@H]1O[C@@H](n2cc(C)c(=O)[nH]c2=O)C[C@@H]1OC(C)=O`, the cytotoxicity call was “inactive”.

Consider `NC[C@H]1OB(O)c2c(OCCO)ccc(Cl)c21`, for which the cytotoxicity call is “inactive”.

Regarding `Cn1c(=O)c2c(nc(SCSc3nc4c(c(=O)n(C)c(=O)n4C)n3C)n2C)n(C)c1=O`, the cytotoxicity call was “inactive”.

In the case of `COc1ccc(S(=O)(=O)N(C)C[C@H]2Oc3ccc(NC(=O)CCCN(C)C)cc3C(=O)N([C@H](C)CO)C[C@@H]2C)cc1`, the cytotoxicity call was “inactive”.

As to `CNC(=O)C[C@H]1CC[C@@H]2[C@H](COC[C@@H](O)CN2C(=O)c2ccccn2)O1`, the cytotoxicity call was “inactive”.

In the case of `COc1ccc(S(=O)(=O)Nc2ccc3c(c2)CC(=O)N([C@@H](C)CO)C[C@H](C)[C@H](CN(C)S(C)(=O)=O)O3)cc1`, the cytotoxicity call was “inactive”.

Regarding `OCCN1CNC(=S)NC1`, the cytotoxicity call was “inactive”.

With `CN1C(=O)c2cc(NC(=O)c3cccs3)ccc2OC[C@H]2O[C@H](CC(=O)NCCN3CCCCC3)CC[C@H]21`, the cytotoxicity call was “inactive”.

`C[C@@H]1CN([C@@H](C)CO)C(=O)c2cc(NC(=O)Cc3ccccc3)ccc2O[C@@H](C)CCCCO[C@H]1CN(C)S(=O)(=O)c1cccs1`: the cytotoxicity call was “inactive”.

Regarding `COCC#Cc1cnc2c(c1)C(=O)N([C@@H](C)CO)C[C@@H](C)[C@H](CN(C)C(=O)c1ccc3c(c1)OCO3)O2`, the cytotoxicity call was “inactive”.

With `CC(C)[Si](C#C[Si](C(C)C)(C(C)C)C(C)C)(O[C@H](C)c1cn(Cc2cccc(Cl)c2)nn1)C(C)C`, the cytotoxicity call is “inactive”.

In the case of `Cc1cc2nc3c(=O)[nH]c(=O)nc-3n(CC(O)C(O)C(O)CO)c2cc1C` (centres undefined), the cytotoxicity call is “inactive”.

`CN(C)C(=O)N1C[C@@H]2[C@@H](C1)C(=O)N(C)C21CCN(S(C)(=O)=O)CC1`: the cytotoxicity call is “inactive”.

In the case of `O=S1(=O)CC[C@H](N2CCOCC2)C1`, the cytotoxicity call is “inactive”.

For the compound `CO[C@H]1O[C@H](COS(=O)(=O)O)[C@@H](O[C@@H]2O[C@@H](C(=O)O)[C@@H](OC)[C@H](O)[C@H]2OS(=O)(=O)O)[C@H](O)[C@H]1NS(=O)(=O)O`, the cytotoxicity call was “inactive”.

With `C[C@H](CO)N1C[C@H](C)[C@@H](CN(C)S(C)(=O)=O)Oc2ccc(NS(=O)(=O)c3ccccc3)cc2C1=O`, the cytotoxicity call is “inactive”.

Consider `C[C@H]1CN([C@@H](C)CO)C(=O)c2cc(NC(=O)CCC(F)(F)F)ccc2O[C@@H]1CN(C)Cc1ccc(-c2ccccc2)cc1`, for which the cytotoxicity call is “active”.

Consider `CN(C)C(=O)CN1CCC2(CC1)CN(CCn1cccn1)C(=O)CO2`, for which the cytotoxicity call was “inactive”.

As for `CN(C)CCOC(=O)COc1ccc(Cl)cc1.Cl`, the cytotoxicity call is “inactive”.

As for `Cc1noc(C)c1S(=O)(=O)N(C)C[C@@H]1OCc2cn(nn2)CCCC(=O)N([C@@H](C)CO)C[C@H]1C`, the cytotoxicity call was “inactive”.

Take `CCC(C)C(=O)OC1CC(O)C=C2C=CC(C)C(CCC(O)CC(O)CC(=O)[O-])C21.[Na+]` (centres undefined): the cytotoxicity call was “inactive”.

On to `C[C@@H]1CN([C@@H](C)CO)C(=O)Cc2cc(NC(=O)C3CC3)ccc2O[C@H]1CN(C)C(=O)Nc1ccccc1`, for which the cytotoxicity call was “inactive”.

Consider `C[C@@H]1CCCCO[C@H](CN(C)CC2CCCCC2)[C@H](C)CN([C@@H](C)CO)C(=O)c2cc(NC(=O)Cc3ccccc3)ccc2O1`, for which the cytotoxicity call is “inactive”.

Turning to `C[C@@H]1CCCCO[C@H](CN(C)C(=O)C2CCCCC2)[C@@H](C)CN([C@@H](C)CO)C(=O)c2cc(NC(=O)CCC(F)(F)F)ccc2O1`, the cytotoxicity call was “inactive”.

On to `O=C(C[C@H]1CC[C@@H]2[C@H](COC[C@@H](O)CN2C(=O)Nc2cccc(F)c2)O1)NCCCN1CCOCC1`, for which the cytotoxicity call was “inactive”.

Regarding `Cc1noc(C)c1S(=O)(=O)N(C)C[C@H]1Oc2ccc(NC(=O)C3CC3)cc2CC(=O)N([C@H](C)CO)C[C@@H]1C`, the cytotoxicity call was “inactive”.

With `C[C@@H]1CN([C@H](C)CO)C(=O)c2cc(NS(=O)(=O)c3ccc(F)cc3)ccc2O[C@@H](C)CCCCO[C@H]1CN(C)CC1CCCCC1`, the cytotoxicity call was “active”.

On to `O=c1[nH]cc(F)c(=O)[nH]1` [listing 2 of 2 here], for which the cytotoxicity call was “active”.

For `C[C@H](CO)N1C[C@H](C)[C@H](CN(C)Cc2ccc(Oc3ccccc3)cc2)Oc2ncc(-c3cccnc3)cc2C1=O`, the cytotoxicity call was “inactive”.

As for `COc1ccc(NC(=O)Nc2ccc3c(c2)CC(=O)N([C@H](C)CO)C[C@@H](C)[C@@H](CN(C)CC2CCCCC2)O3)cc1`, the cytotoxicity call is “active”.

With `O=c1[nH]cc(F)c(=O)[nH]1` [listing 1 of 2 here], the cytotoxicity call was “active”.

Regarding `C[C@@H]1CCCCO[C@@H](CN(C)Cc2ccc(C(F)(F)F)cc2)[C@@H](C)CN([C@@H](C)CO)C(=O)c2cc(NC(=O)C3CCCCC3)ccc2O1`, the cytotoxicity call was “inactive”.

Turning to `O=C(NC[C@@H](O)CO)c1c(I)c(C(=O)NC[C@@H](O)CO)c(I)c(N(CCO)C(=O)CO)c1I`, the cytotoxicity call was “inactive”.

Take `Cc1c(C(=O)Nc2ccc3ccccc3c2)oc2ccccc12`: the cytotoxicity call was “active”.

Turning to `COc1ccc(CN(C)C[C@H]2OCCCC[C@H](C)Oc3ccc(NC(=O)Nc4ccc5c(c4)OCO5)cc3C(=O)N([C@H](C)CO)C[C@@H]2C)cc1`, the cytotoxicity call was “inactive”.

As for `CC(=O)OCC(=O)O[C@@H]1[C@H]2[C@@H](OC(=O)c3ccccc3)[C@@H](C)C[C@]2(O)[C@H](OC(C)=O)[C@@]2(C)[C@H](OC(C)=O)[C@]1(OC(C)=O)C[C@H]1C(=O)C(C)(C)C[C@@H]12`, the cytotoxicity call was “inactive”.

For `CN(C)CC(=O)N[C@@H]1CC[C@H](CC(=O)O)O[C@@H]1CO`, the cytotoxicity call is “inactive”.

On to `CCCC(=O)N(CCc1c[nH]c2ccccc12)[C@@H]1CC(C(=O)NCCO)=C[C@H](Oc2c(I)cc(CO)cc2OC)[C@H]1O`, for which the cytotoxicity call is “inactive”.

`O=C(NCc1nc2ccccc2[nH]1)C1=C[C@@H](c2ccc(Br)cc2)C[C@@H](OCc2ccc(CO)cc2)O1`: the cytotoxicity call was “active”.

Turning to `O=C(NCC1(c2nc(-c3ccccc3)cs2)CCOCC1)c1cccc(-c2noc(C(F)(F)F)n2)c1`, the cytotoxicity call was “inactive”.

As to `C[C@H](CO)N1C[C@H](C)[C@H](CN(C)S(C)(=O)=O)Oc2c(cccc2N(C)C)C1=O`, the cytotoxicity call was “inactive”.

Regarding `O=C([O-])CCC(=O)OCC(NC(=O)C(Cl)Cl)C(O)c1ccc([N+](=O)[O-])cc1.[Na+]` (centres undefined), the cytotoxicity call is “active”.

`COc1ccc(NC(=O)N(C)C[C@@H]2Oc3ccc(NS(=O)(=O)c4c(C)noc4C)cc3C(=O)N([C@H](C)CO)C[C@@H]2C)cc1`: the cytotoxicity call was “inactive”.

Consider `C[C@H](CO)N1C[C@H](C)[C@@H](CN(C)Cc2ccncc2)Oc2ccc(NC(=O)Nc3cccc4ccccc34)cc2CC1=O`, for which the cytotoxicity call was “active”.

For `C[C@H](CO)N1C[C@H](C)[C@H](CN(C)C(=O)CCCN(C)C)OCc2cn(nn2)CCCC1=O`, the cytotoxicity call was “inactive”.

In the case of `C[C@@H]1CN([C@H](C)CO)C(=O)c2cc(NC(=O)Nc3cccc4ccccc34)ccc2O[C@H]1CN(C)Cc1ccncc1`, the cytotoxicity call was “inactive”.

Consider `CO[C@H]1CN(C)C(=O)c2cc(NC(=O)c3ccc(F)cc3)ccc2OC[C@@H](C)N(C(=O)CN(C)C)C[C@H]1C`, for which the cytotoxicity call is “inactive”.

As to `N=C(N)c1ccc(C(N)=O)cc1`, the cytotoxicity call is “inactive”.

Consider `C[C@@H]1CCCCO[C@@H](CN(C)CC2CCCCC2)[C@@H](C)CN([C@@H](C)CO)C(=O)c2cc(NC(=O)Cc3ccccc3)ccc2O1`, for which the cytotoxicity call is “inactive”.

With `COc1ccc2c(C)cc(=O)oc2c1`, the cytotoxicity call is “inactive”.

On to `COc1ccc(NC(=O)Nc2ccc3c(c2)C(=O)N([C@H](C)CO)C[C@H](C)[C@H](CN(C)S(=O)(=O)c2ccc(F)cc2)OCCCC[C@H](C)O3)cc1`, for which the cytotoxicity call was “inactive”.

Take `COc1ccc(S(=O)(=O)N(C)C[C@@H]2Oc3ccc(NS(=O)(=O)c4c(C)noc4C)cc3C(=O)N([C@H](C)CO)C[C@@H]2C)cc1`: the cytotoxicity call is “active”.

Take `C[C@H](CO)N1C[C@H](C)[C@H](CN(C)S(=O)(=O)c2ccccc2F)Oc2ncc(C#Cc3ccncc3)cc2C1=O`: the cytotoxicity call is “active”.

As to `Cc1noc(C)c1S(=O)(=O)Nc1ccc2c(c1)C(=O)N([C@@H](C)CO)C[C@@H](C)[C@H](CN(C)C(=O)Nc1ccccc1)OCCCC[C@@H](C)O2`, the cytotoxicity call was “inactive”.

Consider `CC(C)N1C[C@H](C)[C@@H](CN(C)Cc2ccc(Oc3ccccc3)cc2)Oc2c(NC(=O)C3CCN(C)CC3)cccc2C1=O`, for which the cytotoxicity call was “active”.

`C[C@@H]1CN([C@@H](C)CO)C(=O)Cc2cc(NS(=O)(=O)c3ccc(Cl)cc3)ccc2O[C@@H]1CN(C)Cc1ccc(-c2ccccc2)cc1`: the cytotoxicity call is “inactive”.

As to `COc1ccc(CNC(=O)C[C@@H]2C[C@H]3c4cc(NS(=O)(=O)c5ccc(F)cc5)ccc4O[C@H]3[C@@H](CO)O2)cc1`, the cytotoxicity call was “inactive”.

In the case of `C[C@@H]1CN([C@H](C)CO)C(=O)c2cc(C#Cc3ccccn3)cnc2O[C@H]1CN(C)C(=O)CCN1CCCCC1`, the cytotoxicity call was “inactive”.

For the compound `C[C@@H]1CCCCO[C@@H](CN(C)Cc2ccc(C(F)(F)F)cc2)[C@@H](C)CN([C@@H](C)CO)C(=O)c2cc(NS(=O)(=O)c3ccc(Cl)cc3)ccc2O1`, the cytotoxicity call is “inactive”.
